Rv3671c protease – inhibitors of M. tuberculosis serine protease Rv3671c; P9WHR9; inhibition, % at 5.96 µM; hit rate 0.048% among 320,000; AID 2606; in the data active = inhibition above about 38%;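 also: extracellular domain of Rv3671c used as enzyme; 0% = enzyme with DMSO and 100% = no enzyme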
GDH-TPI counter – counter-screen for M. tuberculosis FBA inhibitors: GDH-TPI coupled enzymes | GDH-TPI coupled enzyme counterscreen, NADH absorbance | inhibition, % at 4.8 µM | hit rate 1.2% among 360,000; in the data active = inhibition above about 30%;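 also: 0% = DMSO wells and 100% = wells lacking the enzyme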
Mtb bLac sens – beta-lactam sensitization of Mtb H37Rv; hit rate 0.27% among 330,000; M. tuberculosis H37Rv growth with meropenem, percent inhibition; inhibition, % at 25 µM; call rule not given here;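 also: growth measured after seven days incubation then overnight dye step; 0% = bacteria only wells and 100% = bacteria with antibiotic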
RecA splice inh – blocks M. tuberculosis RecA intein splicing | AID 2221 | hit rate 0.75% among 290,000 | inhibition, % (no concentration beside the values) | P9WHJ3 | cell-free RecA intein splicing, fluorescence; in the data active = inhibition above about 30%; inconclusive = no clear call, values can overlap the other calls;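 also: 0% = vehicle wells and 100% = reference inhibitor control wells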
Mtb FBA inh – Mtb fructose-bisphosphate aldolase inhibition | P9WQA3 | purified M. tuberculosis FBA, fluorescence read-out | inhibition, % at 1 µM | hit rate 2.3% among 360,000 | AID 588726; in the data active = inhibition above about 27%;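 also: 0% = vehicle and 100% = reference inhibitor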
Mtb UGM inh – blocks M. tuberculosis UGM enzyme | P9WIQ1 | purified UGM, fluorescence polarization probe displacement | inhibition, % at 10 µM | hit rate 0.06% among 320,000 | AID 504406; in the data active = inhibition above about 10%, passing the limit was not always enough; inconclusive = no clear call, values can overlap the other calls
Target sequence (P9WIQ1 whole entry, looked up): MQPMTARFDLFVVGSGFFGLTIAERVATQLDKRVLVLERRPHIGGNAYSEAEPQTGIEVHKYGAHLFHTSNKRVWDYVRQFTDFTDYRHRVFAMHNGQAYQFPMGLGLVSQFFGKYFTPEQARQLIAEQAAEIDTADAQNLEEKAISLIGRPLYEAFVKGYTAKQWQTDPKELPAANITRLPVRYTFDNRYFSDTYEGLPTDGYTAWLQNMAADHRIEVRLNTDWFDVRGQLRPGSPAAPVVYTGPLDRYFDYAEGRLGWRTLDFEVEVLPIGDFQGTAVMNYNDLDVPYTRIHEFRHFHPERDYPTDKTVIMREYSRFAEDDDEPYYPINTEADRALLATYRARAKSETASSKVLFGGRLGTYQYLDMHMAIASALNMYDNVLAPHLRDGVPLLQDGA
* marks the source's active call; other numbers are inactive results; i = inactive; ? = inconclusive; . = no result given; + = active, no number. Shown are actives, neighbours in structure and some others; about 4% of the full set was active somewhere.

SMILES	Rv3671c protease	GDH-TPI counter	Mtb bLac sens	RecA splice inh	Mtb FBA inh	Mtb UGM inh
Cc1c(OC(C)C(=O)N2C[C@H]3C[C@@H](C2)c2cccc(=O)n2C3)ccc2c3c(c(=O)oc12)CCC3 (stereo partly specified)	-1	6	-3	7	9	3
COc1cccc(CN(C)Cc2cc(=O)oc3cc(O)c(Cl)cc23)c1	4	9	-4	i	164*	1
Cc1cccc(NC(=O)CN(C)C(=O)C2CC2)c1C	0	0	-4	.	4	4
Cc1cc(-c2ccco2)c(C#N)c2nc3ccccc3n12	-3	31*	-1	-79	2	1
COc1ccc(/C=N/N=C/c2ccc(OC)c(O)c2)cc1O	-1	50*	-7	-1	-2	0
CC(=O)c1ccc(N2CCCCC2)c(F)c1	3	13	-3	-4	4	-3
COc1cc(C(=O)Nc2cc(-c3cn4cccnc4n3)ccc2C)cc(OC)c1OC	1	12	-7	-2	+	-2
COCCCNc1oc(-c2ccccc2F)nc1C#N	3	5	3	0	+	0
Cc1cccc(C)c1Nc1cn[nH]c1	.	.	.	.	-2	.
COc1ccc(C(=O)N/C(=C\c2ccc([N+](=O)[O-])cc2)C(=O)NC(CCSC)C(=O)O)cc1 (stereo unspecified)	-9	33*	1	6	0	3
COc1cc2[nH]c3c(N4CCN(c5ccc(Cl)cc5)CC4)ncnc3c2cc1OC	38*	-7	4	2	12	1
CCN(CC)c1ccc(C=Nc2cccc(S(=O)(=O)N3CCOCC3)c2)c(O)c1	-5	61*	-4	.	-2	1
CCOc1ccc(S(=O)(=O)NCCC(=O)N2CCN(C(C)=O)CC2)cc1	.	-2	.	.	8	.
Cc1c(NC(=O)CN2C(=O)c3ccc([N+](=O)[O-])cc3C2=O)c(=O)n(-c2ccccc2)n1C	-3	-6	0	.	-3	-1
COCCCNC(=O)c1c(N)n(Cc2ccco2)c2nc3ccccc3nc12	-8	15	42	i	118*	1
O=C(c1ccccc1)c1coc2c1C(=O)c1ccccc1C2=O	-22	-2	1	17	7	-1
O=C(O)c1cc(-c2ccc(Cl)cc2)n(-c2cccc(Cl)c2)n1	-2	-11	-11	1	2	1
Cc1csc2ncc(C(=O)Nc3ccccc3F)c(=O)n12	-1	31*	-6	2	-2	0
O=C(O)c1ccc(N/N=C/c2cc3cc4c(cc3nc2Cl)OCCO4)cc1	-3	39*	-7	-7	8	-2
Cc1ccc2nc(C3CCCCC3)c(Cc3cccc(Cl)c3)n2c1	.	.	.	.	145*	.
Cc1ccc(C(=O)N/N=C\c2ccc3c(c2)OCO3)cn1	-1	22	5	-3	3	0
CCOc1ccccc1Nc1cc2n(c(=O)n1)CCc1cc(OC)c(OC)cc1-2	-4	34*	-1	0	-2	-1
CCC(=O)/C=C1/Sc2ccc(OC)cc2N1CC	-3	35*	5	-2	-1	4
CCOC(=O)c1cc(C)sc1NC(=O)CSC1=NCCS1	-7	9	-7	32*	3	-1
Cc1cc(C(=O)N2CCCC2(C)C(=O)NCC(C)C)nn1C(C)(C)C (stereo unspecified)	.	-7	.	.	-2	.
SMILES	Rv3671c protease	GDH-TPI counter	Mtb bLac sens	RecA splice inh	Mtb FBA inh	Mtb UGM inh
O=C(COc1cc(Cl)c(Cl)cc1Cl)NCCN1CCOCC1	3	0	-7	-1	-1	-2
COC(=O)c1c(C)c2c(C)cc3ccccn3c-2c1C(=O)OC	21	20	0	-6	2	2
CCOc1ccccc1N=c1oc2cc(O)ccc2cc1C(=O)NCC1CCCO1 (stereo unspecified)	12	10	-6	.	166*	-1
COc1ccccc1C(CNC(=O)c1oc2ccccc2c1C)N1CCCC1 (stereo unspecified)	-8	-3	-2	.	2	0
CC(NS(=O)(=O)c1ccc(Br)cc1F)[C@H](O)c1ccccc1 (stereo partly specified)	.	-6	.	.	0	.
OCCCNc1ncnc2c1ncn2[C@H]1CN(Cc2ccc(Cl)cc2)C[C@@H](CO)O1	.	13	.	.	2	.
COc1ccc(OC)c(/C=C/C(=O)OCC(=O)Nc2cccc(C(C)=O)c2)c1	-18	3	20	-2	3	1
CC1CC(C)CN(S(=O)(=O)c2ccc(C(=O)N(C)Cc3ccccc3)cc2)C1 (stereo unspecified)	14	3	-1	.	-1	-2
COC(=O)c1cc(Cl)cc2c(C)c(C3(O)CCCCC3)[nH]c12	-19	-6	-1	6	6	-1
Cc1c(NC(=S)N/N=C\c2ccccc2O)c(=O)n(-c2ccccc2)n1C	7	31*	-2	-11	8	1
O=C(CC1S/C(=N/N=C/c2c[nH]c3ccccc23)NC1=O)Nc1ccccc1 (stereo unspecified)	-4	47*	-1	-2	-4	-4
FC(F)(F)c1ccc(C2[C@H]3CN(Cc4cccnc4)[C@H](c4ccccc4)C34CC2(c2cccnc2)C4)cc1 (stereo partly specified)	-12	-4	98	40*	-2	2
CN(C)c1oc(-c2cccs2)nc1C#N	8	30	-3	-5	+	0
Cc1ccc(/C=N/NC(=O)c2nnn(-c3nonc3N)c2-c2cccs2)cc1	-8	27	0	-4	7	0
C/C(=N\OC(=O)c1ccc(Br)cc1)c1ccccn1	4	31*	4	3	9	1
CCN(C(=O)COC(=O)c1ccccc1NCc1ccco1)c1c(N)n(Cc2ccccc2)c(=O)[nH]c1=O	.	-4	.	.	142*	.
O=C(CCN1C(=O)S/C(=C\c2ccccc2)C1=O)Nc1ccc(O)cc1C(=O)O	-3	38*	2	-7	-2	2
CCOC(=O)c1[nH]c2ccc(Br)cc2c1NC(=O)CCN1CCC(C)CC1	-9	4	-4	-1	-5	3
CCOc1cc(/C=N/Nc2ncnc(Cl)c2N)ccc1O	9	33*	-5	-6	-3	0
CCC(=O)Nc1nc(C)c(-c2csc(Nc3ccccn3)n2)s1	4	40*	-1	-2	5	0
Cn1cccc1/C=N/NC(=O)c1ccc[n+]([O-])c1	-1	21	-2	-1	-1	0
Cc1nc2scc(C)n2c(=O)c1S(=O)(=O)NCc1ccccc1	5	38*	-7	-7	24	3
CNc1nc(N)c([N+](=O)[O-])c(NCC2CCCO2)n1 (stereo unspecified)	11	34*	-8	-8	-3	-1
O=C(O)Cc1ccc(C(=O)c2cccs2)s1	8	37*	14	2	-9	-1
NC(CCc1ccccc1)c1csc(NC(=O)NCC2CCCCC2)n1 (stereo unspecified)	.	4	.	.	-2	.
